# Data as given in PubChem BioAssay.
# Activity calls are given as the source filed them.
# Legend:
# Albumin (Bos taurus) = Albumin (Bos taurus) (UniProt P02769); assay: compounds binding labelled BSA control protein – biochemical, small-molecule microarray, Alexa647 label, 635/667 nm fluorescence, artefact control for SMM control protein annotation, profiling panel (AID 1118); conditions: BSA-A647 binding, fluorescence 635 nm, higher = more signal;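 also: score merges 667 nm emission intensity and signal-to-noise per printed compound spot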
# Albumin (Bos taurus), sequence (P02769 whole entry, looked up): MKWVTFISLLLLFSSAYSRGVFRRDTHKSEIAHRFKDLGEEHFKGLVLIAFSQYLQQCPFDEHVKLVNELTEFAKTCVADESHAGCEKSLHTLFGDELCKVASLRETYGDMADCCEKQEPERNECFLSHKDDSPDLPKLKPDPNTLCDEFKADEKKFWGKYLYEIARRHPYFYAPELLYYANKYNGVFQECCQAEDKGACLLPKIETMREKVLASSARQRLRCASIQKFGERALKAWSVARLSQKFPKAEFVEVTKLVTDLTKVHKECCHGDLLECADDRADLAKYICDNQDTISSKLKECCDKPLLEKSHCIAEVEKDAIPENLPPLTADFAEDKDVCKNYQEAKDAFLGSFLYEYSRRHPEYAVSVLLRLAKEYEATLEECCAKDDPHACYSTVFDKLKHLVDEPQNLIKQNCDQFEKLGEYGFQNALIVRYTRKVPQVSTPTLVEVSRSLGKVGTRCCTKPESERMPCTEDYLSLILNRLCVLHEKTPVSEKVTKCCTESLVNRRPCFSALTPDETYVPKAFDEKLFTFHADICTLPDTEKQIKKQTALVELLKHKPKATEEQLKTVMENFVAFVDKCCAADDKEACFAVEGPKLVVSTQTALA
# [1] = probe aXIP binding to arrayed compounds – biochemical, NeuroSMM set, 635/667 nm fluorescence, primary screen (AID 1119); conditions: small-molecule microarray, higher = more signal, called active from +8 up or from −8 down;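 also: probe is the protein aXip251-270 applied at 1 µg/mL to compound-printed slides; binding of probe to printed compounds measured as 667 nm fluorescence plus signal to noise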
# [2] = probe aNOTCH3 binding on compound microarray – biochemical, small-molecule microarray, 635/667 nm fluorescence, primary screen (AID 1120); conditions: higher = more signal;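 also: probe is a biotin-tagged antibody raised against NOTCH3 rather than NOTCH3 protein; score merges spot fluorescence near 667 nm with spot signal to noise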
# [3] = probe aNOTCH2 binding on compound microarray – biochemical, small-molecule microarray, 635/667 nm fluorescence, primary screen (AID 1121); conditions: higher = more signal;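 also: score merges feature fluorescence read at 667 nm with its signal to noise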
# [4] = target: Carbonic anhydrase 2 (Homo sapiens) (UniProt P00918); assay: compounds binding carbonic anhydrase 2 – biochemical, small-molecule microarray, Alexa647-labelled CAII, profiling panel (AID 1122); conditions: CAII-A647 binding fluorescence, higher = more signal
# [5] = COS7 lysate on small-molecule microarray, probe aHis, 635 nm (AID 1123); conditions: COS7 cell lysate, fluorescence, higher = more signal;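 also: z-score combines 667nm fluorescence intensity with signal-to-noise per printed compound spot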
# [6] = probe aLAP1 signal on lysate-treated microarray – cell lysate, small-molecule microarray, COS7 lysate, primary screen (AID 1124); conditions: probe aLAP1, fluorescence, higher = more signal;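 also: lysate comes from COS7 cells expressing LAP1 and is applied at 0.3 µg/mL; score merges spot fluorescence near 667 nm with signal-to-noise over triplicate slides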
# Sam68 (KHDRBS1) = assay: compounds binding KHDRBS1 protein – biochemical, small-molecule microarray, 635 nm fluorescence, primary screen (AID 1125); conditions: higher = more signal;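 also: score merges 667 nm channel intensity with signal to noise over triplicate slides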
# [7] = system: Chordin-like protein 2 (CHRDL2); assay: compounds binding chordin-like 2 – biochemical, small-molecule microarray, 635 nm fluorescence, primary screen (AID 1126); conditions: fluorescence 635 nm, higher = more signal;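 also: printed compound slides probed with Chrdl2 protein at 4 µg/mL for 1 h at 4 C; score merges 667 nm emission intensity with signal to noise over three replicate slides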
# [8] = target: Concanavalin-A (Canavalia ensiformis) (UniProt P02866); assay: compounds binding concanavalin A lectin – biochemical, small-molecule microarray, Alexa647 label, 635 nm, artefact control for SMM control protein annotation, primary screen (AID 1127); conditions: ConA-A647 binding fluorescence, higher = more signal;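 also: z combines 667 nm emission intensity with signal-to-noise across three replicate slides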
# Concanavalin-A (Canavalia ensiformis), sequence (P02866 whole entry, looked up): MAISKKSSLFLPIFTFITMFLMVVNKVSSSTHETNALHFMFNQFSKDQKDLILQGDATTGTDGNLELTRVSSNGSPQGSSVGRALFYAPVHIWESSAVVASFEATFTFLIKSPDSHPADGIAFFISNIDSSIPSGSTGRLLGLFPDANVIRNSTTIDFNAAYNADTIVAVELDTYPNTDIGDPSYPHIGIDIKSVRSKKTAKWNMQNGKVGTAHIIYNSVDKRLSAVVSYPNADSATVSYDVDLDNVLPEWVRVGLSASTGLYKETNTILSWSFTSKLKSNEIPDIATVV
# [9] = compounds binding Alexa647 anti-His antibody – biochemical, small-molecule microarray, 635 nm fluorescence, artefact control for SMM control protein annotation, primary screen (AID 1128); conditions: higher = more signal;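 also: score merges feature fluorescence with signal-to-noise for each printed compound spot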
# [10] = system: Human papillomavirus type 1a E7 protein (residues 1-88); assay: HPV1a E7 small-molecule binders, primary screen, biochemical, small-molecule microarray, residues 1-88, 635 nm (AID 1129); conditions: small-molecule microarray binding, fluorescence 635 nm; higher = more signal
# [11] = target: Focal adhesion kinase 1 (Homo sapiens) (UniProt Q05397); assay: PTK2 protein binding on printed compound slides – biochemical, small-molecule microarray, 635/667 nm fluorescence, BSA, DTT, primary screen (AID 1130); conditions: 635 nm fluorescence, higher = more signal;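 also: composite of spot emission at 667 nm and signal to noise over triplicate slides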
# Focal adhesion kinase 1 (Homo sapiens), sequence (Q05397 whole entry, looked up): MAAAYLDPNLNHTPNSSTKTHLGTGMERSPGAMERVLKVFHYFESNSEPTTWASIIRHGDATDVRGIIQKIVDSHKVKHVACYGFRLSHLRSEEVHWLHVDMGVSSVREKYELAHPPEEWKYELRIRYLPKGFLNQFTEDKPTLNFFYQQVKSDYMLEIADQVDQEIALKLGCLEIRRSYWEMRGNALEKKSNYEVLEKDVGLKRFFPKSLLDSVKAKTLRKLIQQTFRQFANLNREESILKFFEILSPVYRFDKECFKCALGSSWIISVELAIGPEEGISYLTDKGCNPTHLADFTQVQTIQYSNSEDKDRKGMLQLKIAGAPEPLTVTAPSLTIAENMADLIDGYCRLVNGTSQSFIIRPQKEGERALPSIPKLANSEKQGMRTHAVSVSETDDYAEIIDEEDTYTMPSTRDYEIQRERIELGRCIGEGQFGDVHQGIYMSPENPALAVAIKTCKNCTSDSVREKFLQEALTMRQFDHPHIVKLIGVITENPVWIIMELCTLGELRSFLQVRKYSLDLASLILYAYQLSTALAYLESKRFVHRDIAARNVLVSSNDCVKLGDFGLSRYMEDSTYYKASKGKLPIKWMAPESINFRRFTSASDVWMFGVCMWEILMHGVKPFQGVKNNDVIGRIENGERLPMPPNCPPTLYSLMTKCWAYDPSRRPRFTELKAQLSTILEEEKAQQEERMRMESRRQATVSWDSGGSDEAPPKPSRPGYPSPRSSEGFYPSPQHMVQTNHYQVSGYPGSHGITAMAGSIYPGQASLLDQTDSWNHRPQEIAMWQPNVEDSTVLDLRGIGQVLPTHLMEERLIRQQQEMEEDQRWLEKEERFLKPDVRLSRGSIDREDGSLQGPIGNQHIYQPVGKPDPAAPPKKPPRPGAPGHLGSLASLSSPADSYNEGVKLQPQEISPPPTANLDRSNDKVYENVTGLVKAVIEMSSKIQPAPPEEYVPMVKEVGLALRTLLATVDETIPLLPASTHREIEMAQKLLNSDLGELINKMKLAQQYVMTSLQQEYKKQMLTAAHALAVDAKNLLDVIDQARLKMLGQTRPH
# [12] = system: Fibrinogen (Alexa647-labelled); assay: Alexa647-fibrinogen binding to printed small molecules – biochemical, small-molecule microarray, 635/667 nm fluorescence, artefact control for SMM control-protein annotation, profiling panel (AID 1131); conditions: fibrinogen-A647 binding fluorescence, higher = more signal;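 also: z-score merges 667 nm fluorescence with per-spot signal-to-noise over triplicate slides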
# [13] = target: Follistatin (Homo sapiens) (UniProt P19883); assay: FST protein binding to printed compounds – biochemical, small-molecule microarray, 635/667 nm fluorescence, primary screen (AID 1132); conditions: 635 nm fluorescence, higher = more signal
# Follistatin (Homo sapiens), sequence (P19883 whole entry, looked up): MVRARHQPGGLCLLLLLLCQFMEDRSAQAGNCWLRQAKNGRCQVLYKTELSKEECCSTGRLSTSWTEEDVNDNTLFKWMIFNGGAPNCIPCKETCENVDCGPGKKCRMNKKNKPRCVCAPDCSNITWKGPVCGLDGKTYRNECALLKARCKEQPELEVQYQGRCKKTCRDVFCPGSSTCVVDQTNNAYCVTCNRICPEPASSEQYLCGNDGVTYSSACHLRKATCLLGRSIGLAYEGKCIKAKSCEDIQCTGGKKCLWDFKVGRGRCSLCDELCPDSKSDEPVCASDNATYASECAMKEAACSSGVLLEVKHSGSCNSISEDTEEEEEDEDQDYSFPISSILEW
# [14] = target: Fibroblast growth factor 2 (Homo sapiens) (UniProt P09038); assay: basic fibroblast growth factor binding to printed compounds – biochemical, small-molecule microarray, 635/667 nm fluorescence, primary screen (AID 1133); conditions: FGF2, fluorescence 635/667, higher = more signal
# Fibroblast growth factor 2 (Homo sapiens), sequence (P09038 whole entry, looked up): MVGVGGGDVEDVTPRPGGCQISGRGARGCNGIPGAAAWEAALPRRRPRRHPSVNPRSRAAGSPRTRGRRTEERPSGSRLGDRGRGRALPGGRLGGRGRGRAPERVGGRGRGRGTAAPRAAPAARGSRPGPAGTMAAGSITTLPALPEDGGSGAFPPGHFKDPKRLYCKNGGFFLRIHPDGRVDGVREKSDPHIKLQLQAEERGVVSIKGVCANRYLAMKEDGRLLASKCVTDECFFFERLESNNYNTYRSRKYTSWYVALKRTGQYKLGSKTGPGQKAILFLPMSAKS
# [15] = JC-1 mitochondrial potential readout, lung cancer cells – cell-based, A549, JC-1 fluorescence, basal, 24 h, 100 nL, profiling panel (AID 1138); conditions: higher = more signal;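 also: A549 lung adenocarcinoma cells under basal conditions with no added stimulus; test concentration not given here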
# Lefty1 = Lefty1 protein binding to printed compounds – biochemical, small-molecule microarray, 635/667 nm fluorescence, primary screen (AID 1139); conditions: fluorescence 635/667, higher = more signal
# [16] = system: wheat germ agglutinin (Triticum aestivum), Alexa647-labelled; assay: Alexa647-WGA lectin binding to printed small molecules – biochemical, small-molecule microarray, 635/667 nm fluorescence, artefact control for SMM control-protein annotation, profiling panel (AID 1140); conditions: WGA-A647 binding, 635 nm fluorescence, higher = more signal;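 also: score merges 667 nm feature emission with signal to noise over triplicate slides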
# [17] = target: Luciferin 4-monooxygenase (Photinus pyralis) (UniProt P08659); assay: inhibition of purified Photinus pyralis luciferase – biochemical, luminescence, purified enzyme, 2006 set, primary screen (AID 1141); conditions: purified firefly luciferase, SteadyGlo luminescence, 30 min; higher = more signal, called active from +8 up or from −8 down;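 also: cell-free assay with purified firefly luciferase at 100 ng per well in PBS; test concentration not given here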
# Luciferin 4-monooxygenase (Photinus pyralis), sequence (P08659 whole entry, looked up): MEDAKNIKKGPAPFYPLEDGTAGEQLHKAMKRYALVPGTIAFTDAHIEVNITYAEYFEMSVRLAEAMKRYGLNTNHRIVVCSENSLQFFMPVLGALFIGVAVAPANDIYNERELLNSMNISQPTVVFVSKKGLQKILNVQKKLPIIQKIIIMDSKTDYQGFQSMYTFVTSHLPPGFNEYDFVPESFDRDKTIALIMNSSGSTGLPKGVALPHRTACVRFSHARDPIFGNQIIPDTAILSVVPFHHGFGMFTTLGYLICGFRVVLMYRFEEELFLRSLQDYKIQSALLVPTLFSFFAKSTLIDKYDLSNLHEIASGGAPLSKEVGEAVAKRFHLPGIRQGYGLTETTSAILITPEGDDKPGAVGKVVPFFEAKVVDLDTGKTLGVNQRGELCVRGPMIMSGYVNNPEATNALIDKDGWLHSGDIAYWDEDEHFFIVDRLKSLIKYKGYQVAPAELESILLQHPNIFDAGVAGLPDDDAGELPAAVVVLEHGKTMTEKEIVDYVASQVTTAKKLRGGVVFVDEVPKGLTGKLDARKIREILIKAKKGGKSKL
Compound,composite z-score (Albumin (Bos taurus)),composite Z-score [1],composite z-score [2],composite z-score [3],composite z-score [4],composite z-score [5],composite z-score [6],composite z-score (Sam68 (KHDRBS1)),composite z-score [7],composite z-score [8],composite z-score [9],composite z-score [10],composite z-score [11],composite z-score [12],composite z-score [13],composite z-score [14],z-score [15],composite z-score (Lefty1),composite z-score [16],z-score [17]
O=C1C2C=CC(C(O)c3ccc(Br)cc3)N(Nc3ccccc3F)C2C(=O)N1c1ccccc1 (stereo not given),0.826,0.0051 (inactive),-0.038,-0.126,0.762,1.58,0.358,0.68,0.0957,0.667,2.57,0.992,-0.312,0.967,0.0288,-0.265,0.147,-0.107,0.672,1.71 (inactive)
COc1ccccc1CN1C(=O)c2ccccc2[C@](Cc2ccccc2I)(C(=O)NCC(F)(F)F)[C@@H]1c1ccc(CO)cc1,0.832,-0.46 (inactive),0.073,-0.057,0.824,1.95,0.311,1.29,-1.12,1.15,2.25,1.24,0.473,0.74,1.26,0.342,-0.878,0.168,0.887,0.347 (inactive)
O=C1OCC=C[C@H]2OC34C=CCN(Cc5ccccc5)C(=O)[C@H]3N(CCCCCCO)C(=O)[C@@H]4[C@@H]12 (stereo not given in full),0.4,0.604 (inactive),-0.302,-0.162,0.914,0.0976,1.31,-0.398,-0.694,-0.159,1.29,-0.0134,0.879,-1.25,-0.562,-0.292,0.0814,-0.128,0.206,-3.54 (inactive)
O=C(CS)NCCCCCCNC(=O)[C@H]1C[C@H]2C(=O)N[C@@H](Cc3ccccc3)C(=O)N2[C@H]1c1ccc(O)cc1,-0.242,0.578 (inactive),-0.423,-0.0924,0.557,2.18,0.871,1.18,0.757,1.1,1.29,1.25,0.904,0.476,1.22,1.62,-1.61,0.852,0.195,-1.17 (inactive)
O=C(NCC(F)(F)F)[C@@H]1c2ccccc2C(=O)N(Cc2ccc(OC(F)(F)F)cc2)[C@H]1c1ccc(CO)cc1,0.0667,-0.348 (inactive),-0.0647,-0.14,0.65,0.96,0.203,0.761,-0.374,0.711,0.191,-0.0826,0.518,-0.344,1.02,0.45,0.845,0.713,0.444,1.36 (inactive)
Cc1ccc(S[C@]2(C(=O)NCC(F)(F)F)CC(=O)N(C3CCCCC3)[C@@H]2c2ccc(CO)cc2I)cc1,0.488,-0.132 (inactive),-0.046,-0.108,0.369,2.01,0.159,1.3,0.0471,0.955,0.21,1.21,0.543,0.774,0.969,0.621,2.17,0.465,0.395,-0.691 (inactive)
COCCOC(=O)N1C(=O)[C@@]2(c3cc(C#CC4=CCCCC4)ccc31)[C@H](c1ccc(O)cc1)N1[C@H](c3ccccc3)[C@H](c3ccccc3)OC(=O)[C@H]1[C@@H]2C(=O)N1CCN(c2ncccn2)CC1,-1.34,-0.551 (inactive),-0.345,-0.156,-0.391,-0.147,0.601,-0.535,-1.21,-0.217,-0.849,-1.1,-0.415,-0.805,-1.02,-0.958,0.381,-1.14,-0.649,1.18 (inactive)
COC(=O)[C@H](Cc1ccccc1)N1CC(/C=C/C2CC2)=C[C@H]1[C@H](O)Cc1ccccc1,0.59,-0.0662 (inactive),-0.095,-0.14,0.456,0.726,0.148,1.2,0.732,0.981,-0.0173,0.921,0.437,0.667,0.582,0.526,-0.267,0.545,0.958,-0.807 (inactive)
CN(C)C(=O)[C@]1(CCS(=O)(=O)c2ccccc2)N=C(c2ccc(OCCCO)cc2)O[C@@H]1c1ccccc1N=[N+]=[N-],0.963,-0.0275 (inactive),0.545,0.111,0.689,2.93,0.108,1.29,0.555,1.16,1.21,1.27,1.46,1.02,1.44,0.943,1.08,0.762,0.941,-12.3 (active)
COCCOC(=O)N1C(=O)[C@@]2(c3cc(C#CC4=CCCCC4)ccc31)[C@H](C(N)=O)[C@H]1C(=O)O[C@H](c3ccccc3)[C@H](c3ccccc3)N1[C@@H]2c1ccccc1OCCO,-0.24,-0.0254 (inactive),-0.0057,-0.114,0.652,1.59,0.806,1.31,0.588,1.11,1.34,1.21,0.143,0.939,1.31,1.42,-1.89,0.943,1.05,-0.591 (inactive)
